V-ATPase pHluor – regulators of yeast V-ATPase proton pumping, primary screen, pHLuorin cytosolic pH fluorescence; S. cerevisiae; response, % at 10 µM; actives 0.37% (n = 350,000); AID 504577, 2011; in the data active means response mostly above about 7.3%, no sharp cut-off; inactive means mostly below about 5.4%; further: actives read high
PolyA inh – polyadenylation inhibitors in yeast reporter cells, primary screen, luminescence, S. cerevisiae | actives 0.02% (n = 300,000) | S. cerevisiae SKY197-pL101 polyadenylation reporter, beta-gal luminescence; efflux-impaired pdr1/pdr3 knockout yeast; score 100 = 6 SD above DMSO | activity score, % at 12 µM | AID 1875, 2009;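 active means lowest replicate activity score at least 50, where 100 means six control SD above control mean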;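 further: yeast exposed to compound for 9 h at 30 °C; higher score means more reporter readthrough which indicates perturbed polyadenylation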
CR mimetic SO – reduction of superoxide in aged yeast, primary screen, HTS; AID 2690, 2010; S. cerevisiae aged cells, superoxide DHE fluorescence; active compounds read low; superoxide response (% of plate mean), % at 10 µM; actives 0.18% (n = 330,000);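 active means superoxide response under a set limit, about three screen SD below normal, cut at about 65% in these data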;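 further: yeast aged for seven days with compound at 30 °C before DHE staining; 100% = average MFI of all compound-treated wells on the plate with controls excluded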
PKA-R2B act – activators of PKA-R2B holoenzyme, primary screen, biochemical, fluorescence polarization, Cy5-IP20, human | PKA-R2B holoenzyme dissociation; R2B truncated from residue 108, S112A mutant; 0% DMSO only, 100% 113 µM cGMP | cAMP-dependent protein kinase catalytic subunit beta (Homo sapiens) + cAMP-dependent … | activation, % at 11.4 µM | actives 0.079% (n = 340,000);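 active means activation above a cutoff set at the mean over all compounds plus 3 SD, cut at about 18% in these data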;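 further: higher means more holoenzyme dissociation and a rise in polarization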
JMJD2C inh – inhibitors of GASC-1 histone demethylase, primary screen, biochemical, fluorescence, DELFIA europium. Lysine-specific demethylase 4C (Homo sapiens), Q9H3R0. GST-JMJD2C(1-420) H3K9me3 demethylation. inhibition, % at 2.35 µM. actives 0.069% (n = 330,000);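 active means more than half of a compound's replicate wells show inhibition beyond 50%, single wells judged on their own value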;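 further: signal counts dimethyl H3K9 product captured on neutravidin plate; 0% = median of DMSO wells and 100% = 0.3 times that DMSO median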
Target sequence (Q9H3R0 1-420 limits assumed): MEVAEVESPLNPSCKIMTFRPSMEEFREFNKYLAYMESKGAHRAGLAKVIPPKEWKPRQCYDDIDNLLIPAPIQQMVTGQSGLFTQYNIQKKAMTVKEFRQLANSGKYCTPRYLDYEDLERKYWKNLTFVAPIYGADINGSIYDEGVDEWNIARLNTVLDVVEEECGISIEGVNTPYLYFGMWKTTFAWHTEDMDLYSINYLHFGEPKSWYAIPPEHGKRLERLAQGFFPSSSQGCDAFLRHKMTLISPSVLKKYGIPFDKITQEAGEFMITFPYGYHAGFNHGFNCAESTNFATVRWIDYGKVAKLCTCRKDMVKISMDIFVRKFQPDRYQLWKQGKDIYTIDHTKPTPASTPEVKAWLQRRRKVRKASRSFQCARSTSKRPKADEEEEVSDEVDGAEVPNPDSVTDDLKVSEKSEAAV
PKA-R1A act – activators of PKA-R1A holoenzyme, primary screen, biochemical, fluorescence polarization, Cy5-IP20, bovine R1A, mouse PKAc; actives 0.083% (n = 340,000); cAMP-dependent protein kinase type I-alpha regulatory subunit (Bos taurus) + …; PKA-R1A dissociation; scaled: DMSO 0%, 113 µM cGMP 100%; activation, % at 11.4 µM;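 active means percent activation above the mean of all tested compounds plus 3 SD, cut at about 19% in these data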;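 further: higher means more PKAc released from R1A so a rise in polarization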
* hit, by the source's call. Compounds with a hit are over-represented: about 0.78% of the library has one in this group of screens.

How did Cc1nn(-c2ccccc2)c(C)c1CNC(=O)c1ccc(S(=O)(=O)NCc2ccco2)cc1 do in these assays?
V-ATPase pHluor: 20*; CR mimetic SO: 102; PKA-R2B act: -4; JMJD2C inh: -2; PKA-R1A act: 9

How did O=C(O)c1ccc2c(c1)C(=O)N(CCC1=CCCCC1)C2=O do in these assays?
V-ATPase pHluor: 1; PolyA inh: -19; CR mimetic SO: 124; PKA-R2B act: 8; JMJD2C inh: 101*; PKA-R1A act: 2

How did O=C(COC(=O)/C=C/c1cccs1)NC(=O)Cc1ccccc1 do in these assays?
V-ATPase pHluor: -1; PolyA inh: 2; CR mimetic SO: 93; PKA-R2B act: -3; JMJD2C inh: 104; PKA-R1A act: 6

What do the screens show for `COc1cc2cc(C(=O)N3CCN(Cc4ccc5c(c4)OCO5)CC3)[nH]c2cc1OC`?
V-ATPase pHluor: -4; PolyA inh: 18; CR mimetic SO: 86; PKA-R2B act: -5; JMJD2C inh: -3; PKA-R1A act: -19

How did CCCN1CCC(NC(=O)Nc2ccc(F)cc2F)CC1 do in these assays?
V-ATPase pHluor: 15*; PolyA inh: 10; CR mimetic SO: 95; PKA-R2B act: -3; JMJD2C inh: 9; PKA-R1A act: -11

How did CCOCCCNC(=O)C(NC(=O)c1ccc(NC(C)=O)cc1)c1ccccc1 (stereo not given) do in these assays?
V-ATPase pHluor: 0; PolyA inh: 19; CR mimetic SO: 61*; PKA-R2B act: -15; JMJD2C inh: 4; PKA-R1A act: -2

What do the screens show for `COC(=O)c1ccccc1N1C(=O)C2C(C1=O)C1C=CC2C12CC2` (stereo not given)?
PolyA inh: 4; CR mimetic SO: 57*; PKA-R2B act: -6; JMJD2C inh: -10; PKA-R1A act: 4

How did CC(=O)Nc1cccc(OCCCNS(=O)(=O)c2ccc(C#N)cc2)c1 do in these assays?
V-ATPase pHluor: 0; PolyA inh: 2; PKA-R2B act: 17; JMJD2C inh: 3; PKA-R1A act: 8

What do the screens show for `CCCCC1(C)OC(=O)C(=Cc2ccc(-c3ccc(Cl)c(C(=O)O)c3)o2)C(=O)O1` (stereo not given)?
V-ATPase pHluor: 16; PolyA inh: 25; CR mimetic SO: 63*; PKA-R2B act: -6; JMJD2C inh: 3; PKA-R1A act: -6

How did CCCNS(=O)(=O)c1ccc(OCC(=O)N(C)Cc2ccccc2)cc1 do in these assays?
V-ATPase pHluor: -1; PolyA inh: -2; CR mimetic SO: 60*; PKA-R2B act: 6; JMJD2C inh: -3; PKA-R1A act: -11

How did Cc1cccc(OCC(=O)Nc2ccccc2N2CCCCC2)c1C do in these assays?
V-ATPase pHluor: 8.8*; PolyA inh: 6; CR mimetic SO: 85; PKA-R2B act: -18; JMJD2C inh: 5; PKA-R1A act: -2

What do the screens show for `CC1CCCCC1NC(=O)CN1C(=O)NC(C)(c2cccc(Br)c2)C1=O` (stereo not given)?
V-ATPase pHluor: 1; CR mimetic SO: 95; PKA-R2B act: 4; PKA-R1A act: 9

How did O=[N+]([O-])c1c(NCCCO)cc(N2CCCCCC2)c2nonc12 do in these assays?
V-ATPase pHluor: 6; PolyA inh: -4; CR mimetic SO: 91; PKA-R2B act: -2; JMJD2C inh: -9; PKA-R1A act: -4

What do the screens show for `CC(=O)c1ccc(NC(=S)Nc2cccc(Cl)c2C)cc1`?
V-ATPase pHluor: 1; PolyA inh: 9; CR mimetic SO: 75; PKA-R2B act: 0; JMJD2C inh: 1; PKA-R1A act: 3

Results for CN1Cc2sc(NC(=S)NC(=O)c3ccccc3)c(C#N)c2CC1(C)C ?
V-ATPase pHluor: 29*; PolyA inh: -10; CR mimetic SO: 109; JMJD2C inh: 2

What do the screens show for `O=C(N/C(=C/c1ccc(Br)cc1)C(=O)N1CCOCC1)c1ccco1`?
V-ATPase pHluor: 3; PolyA inh: 7; CR mimetic SO: 98; PKA-R2B act: -3; JMJD2C inh: 5; PKA-R1A act: -12

Results for CCOc1c(Cl)cc(CNCC(C)C)cc1Cl ?
V-ATPase pHluor: 20*; PolyA inh: -12; CR mimetic SO: 97; PKA-R2B act: 2; JMJD2C inh: -22; PKA-R1A act: -11

How did Cc1ccc2cc(NC(=O)c3ccccc3C)ccc2n1 do in these assays?
V-ATPase pHluor: 4; PolyA inh: -31; CR mimetic SO: 116; PKA-R2B act: -2; JMJD2C inh: 7; PKA-R1A act: -9

What do the screens show for `OC(CN1CCOCC1)Cn1c2c(c3ccccc31)CCCC2` (stereo not given)?
V-ATPase pHluor: 2; PolyA inh: -9; CR mimetic SO: 112; PKA-R2B act: 6; JMJD2C inh: 57; PKA-R1A act: -3

Results for CCC1(c2ccccc2)ON(c2c(Br)cccc2Br)C1=O (stereo not given) ?
V-ATPase pHluor: 3; CR mimetic SO: 122; PKA-R2B act: 9; JMJD2C inh: 4; PKA-R1A act: -5

Results for COc1ccccc1NC(=O)C(=O)NCCCN1CCCC1=O ?
V-ATPase pHluor: -1; PolyA inh: inconclusive; CR mimetic SO: 97; PKA-R2B act: 2; JMJD2C inh: -6; PKA-R1A act: -5

How did COc1ccc(-c2ccc(CN3C(C(C)C)C(=O)N(Cc4cn(CC5CCCCC5)nn4)CCS3(=O)=O)cc2)cc1OC (stereo not given) do in these assays?
V-ATPase pHluor: 0; PKA-R2B act: -10; PKA-R1A act: -4

What do the screens show for `O=C(COC(=O)/C=C/c1cccs1)NC(c1ccccc1)c1ccccc1`?
V-ATPase pHluor: 2; PolyA inh: 150*; CR mimetic SO: 110; PKA-R2B act: -2; JMJD2C inh: -22; PKA-R1A act: -2

What do the screens show for `CC(=O)Nc1ccc(C(=O)OCCc2ccccc2)cc1`?
V-ATPase pHluor: 2; PolyA inh: -13; CR mimetic SO: 89; PKA-R2B act: -6; JMJD2C inh: 8; PKA-R1A act: -3

What do the screens show for `CC1(C)NC(=O)N(CCCCOc2cccc(C(F)(F)F)c2)C1=O`?
V-ATPase pHluor: 15*; PolyA inh: -22; CR mimetic SO: 100; PKA-R2B act: -4; JMJD2C inh: 6; PKA-R1A act: 13

What do the screens show for `CCn1c(SCC(=O)Nc2nc(C)cs2)nnc1-c1ccncc1`?
V-ATPase pHluor: -1; PolyA inh: 0; CR mimetic SO: 93; PKA-R2B act: 8; JMJD2C inh: 54*; PKA-R1A act: 8

Compound activity as filed in PubChem.
